According to PubChem BioAssay (NCI):
About 83,000 compounds went through this panel and 20% of them were active in at least one assay; those are over-represented in the sample as a whole.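 96-well plates, one dose, 48 hours. Percent growth reported; active if below 10.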 Unmarked numbers belong to inactive results. Activity calls are given as the source filed them.

Each compound was assayed on BT-549 breast (assay: NCI-60 one-dose screen, 48 h (100 = growth as untreated, 0 = no growth, -100 = all killed)). Details: 10 µM unless noted.
Compound COc1ccc2oc3c4[nH]c5ccccc5c4c4c(c3c2c1)C(=O)N(O)C4=O has a growth of 104%.
In the case of O=S(=O)(NCCCNc1nccc(-n2cnc3ccccc32)n1)c1ccc(F)cc1, the growth is reported as 34.9%.
In the case of CCNC(=O)Oc1ccc(/C(=C(/C)c2ccc(Cl)cc2)c2ccc(OCCN(C)C)cc2)cc1, the growth is reported as 77%.
Compound Oc1ccc(CSc2nnc(-c3ccc(Oc4ccccc4)cc3)n2-c2ccccc2)c2cccnc12 has a growth of 21.7%.
Fc1ccc(-c2cc3nc(C(Cl)Cl)nc(-c4cccs4)n3n2)cc1 was tested, and the growth was 92%.
Compound Fc1ccccc1/C=C(/C1=NCCN1)n1cnc2ccccc21 has a growth of 102%.
For COc1ccc2c(c1)c(-c1nn3c(=O)cc(-c4ccccc4)nc3s1)cn2C, the growth was 49.8%.
O=C1c2cc(Br)ccc2-n2c1nc1cc(Br)ccc1c2=O was tested, and the growth was 124%.
Work on CCOC(=O)C1=C(C)Nc2nnc(Nc3ccccc3)n2C1c1ccccc1 (stereo not drawn) yielded a growth of 84%.
With CCc1ccc(NC(=O)N[C@@H](Cc2cccc(C)c2)C(=O)N[C@@H]2C(=O)N3CCC[C@H]3C(=O)N3CCCC[C@H]3C(=O)N[C@@H](CO)C(=O)N3C[C@H](C)C[C@H]3C(=O)O[C@H]2C)c(F)c1 the growth was 24.9%.
For COc1ccc(-c2cc(-c3cccc4ccccc34)n3c(n2)nc2ccccc23)cc1OC, the growth was 34.6%.
Compound COc1cc2oc(-c3cccc(NC(=O)c4cc(NC(=O)[C@H](C)N)ccc4Cl)c3)cc(=O)c2c(OC)c1OC has a growth of 108%.
CC(=O)c1ccc(NC(=O)COc2ccc(C3SCC(=O)N3c3ccc(Br)cc3)cc2)cc1 (stereo not drawn) showed a growth of 95.7%.
O=C(O)CNS(=O)(=O)c1ccc(Oc2ccc(S(=O)(=O)NCC(=O)O)cc2)cc1 was tested, and the growth was 115%.
In the case of C/C(=C(/C)C1CC1CCN(C(=O)c1ccc([N+](=O)[O-])cc1)S(=O)(=O)c1ccc(C)cc1)C1CCCCC1 (stereo not drawn), the growth is reported as 136%.
COCCOc1ccc(-c2csc(NC(=O)CN3CCN(CCO)CC3)n2)cc1NS(=O)(=O)c1cccc2c(N(C)C)cccc12 showed a growth of 96.1%.
For CCN1C/C(=N\S(=O)(=O)c2ccccc2)N(CC)C1=S, the growth was 97.3%.
Cc1ccc(C2CC(c3ccc(Nc4nc(NCCO)nc(Nc5ccc(Cl)cc5)n4)cc3)=Nc3c(N)nc(N)nc3N2)cc1 (stereo not drawn) gave a growth of 80.7%.
CSc1nccc(-c2c(-c3ccc(F)c(OCc4ccc(F)cc4)c3)nc3sccn23)n1 gave a growth of 71.3%.
In the case of Clc1ccccc1/C=C/c1nn2c(-c3ccncc3)nnc2s1, the growth is reported as 107%.
O=S(=O)(Nc1ccc(-n2cnc3cc(-c4ccc(O)cc4)ccc32)cc1)C1CC1 was tested, and the growth was 91.9%.
With COc1cc2c3c(n(CCCNC4CCCCC4)c(=O)c2cc1OC)-c1cc2c(cc1C3=O)OCO2 the growth was 78.2%.
CCOc1ccc2nc(NC(=O)Nc3ccccc3C)sc2c1 was tested, and the growth was 53.8%.
Work on CS(=O)(=O)c1ccc(-c2nn(-c3ccccc3)cc2/C=N/NC(=O)c2ccncc2)cc1 yielded a growth of 97.1%.
With Oc1ccc(CSc2nnc(-c3ccccc3)n2-c2ccccc2)c2cccnc12 the growth was 25.2%.
For O=C(c1ccc(O)cc1)[C@@H]1[C@@H]2CCCN2[C@@]2(C(=O)N(C(=O)c3ccc(F)cc3)c3ccccc32)[C@H]1c1ccc(F)cc1, the growth was 98.5%.
In the case of CNC(=O)c1c(NC(=O)c2ccc(F)cc2F)sc2c1CCC(=O)C2, the growth is reported as 6.83% (active).
With Nc1n[nH]c2cccc(C#Cc3cccc(NC(=O)c4cccc(OC(F)(F)F)c4)c3)c12 the growth was 85%.
In the case of Cc1cn(-c2cc(NC(=O)c3cncc(C#Cc4cnc5ccc(OCCCS(C)(=O)=O)nn45)c3)cc(C(F)(F)F)c2)cn1, the growth is reported as -1.88% (active).
Compound COc1c([C@@H](CC(C)C)OC(C)=O)ccc2c1C(=O)OCc1cc(C)cc(O)c1O2 has a growth of 31.3%.
In the case of COc1cc(C(=O)C[n+]2ccc3ccccc3c2)cc(OC)c1OC, the growth is reported as 107%.
COc1ccc(CCN2C(=O)CSC2=S)cc1OC gave a growth of 110%.
With C/C(=N\NC(=O)CSc1nc2sc3c(c2c(=O)n1-c1ccccc1)CCC(C)C3)c1ccc(Cl)cc1 (stereo not drawn) the growth was 36.8%.
In the case of Cn1nc(Nc2ccccc2)c(C(=O)NN)c1N, the growth is reported as 129%.
For N/C(=N\c1nc2c(Cl)cccc2s1)C(Cl)(Cl)Cl, the growth was 111%.
COc1cc(O)c2c(c1)/C=C/C[C@H](O)[C@H](O)C(=O)/C=C\C[C@H](C)OC2=O was tested, and the growth was -29.2% (active).
For CCCCCCNC(=O)Oc1ccc(/C(=C(/C)c2ccccc2)c2ccc(OCCN(C)C)cc2)cc1, the growth was 75.3%.
CS(=O)c1nccc(-c2c(-c3ccc(F)c(OCc4ccc(F)cc4)c3)nc3sccn23)n1 (stereo not drawn) gave a growth of 102%.
